38 compounds from PubChem BioAssay (Tox21) can be followed below.

Inconclusive results are not listed. Unmarked numbers belong to inactive results. Calls follow the shape of the full dose curve.
% is scaled to controls: 0 for no effect and ±100 for the full control effect.

Chain of Thyrotropin receptor (Homo sapiens) (P16473 whole entry, looked up): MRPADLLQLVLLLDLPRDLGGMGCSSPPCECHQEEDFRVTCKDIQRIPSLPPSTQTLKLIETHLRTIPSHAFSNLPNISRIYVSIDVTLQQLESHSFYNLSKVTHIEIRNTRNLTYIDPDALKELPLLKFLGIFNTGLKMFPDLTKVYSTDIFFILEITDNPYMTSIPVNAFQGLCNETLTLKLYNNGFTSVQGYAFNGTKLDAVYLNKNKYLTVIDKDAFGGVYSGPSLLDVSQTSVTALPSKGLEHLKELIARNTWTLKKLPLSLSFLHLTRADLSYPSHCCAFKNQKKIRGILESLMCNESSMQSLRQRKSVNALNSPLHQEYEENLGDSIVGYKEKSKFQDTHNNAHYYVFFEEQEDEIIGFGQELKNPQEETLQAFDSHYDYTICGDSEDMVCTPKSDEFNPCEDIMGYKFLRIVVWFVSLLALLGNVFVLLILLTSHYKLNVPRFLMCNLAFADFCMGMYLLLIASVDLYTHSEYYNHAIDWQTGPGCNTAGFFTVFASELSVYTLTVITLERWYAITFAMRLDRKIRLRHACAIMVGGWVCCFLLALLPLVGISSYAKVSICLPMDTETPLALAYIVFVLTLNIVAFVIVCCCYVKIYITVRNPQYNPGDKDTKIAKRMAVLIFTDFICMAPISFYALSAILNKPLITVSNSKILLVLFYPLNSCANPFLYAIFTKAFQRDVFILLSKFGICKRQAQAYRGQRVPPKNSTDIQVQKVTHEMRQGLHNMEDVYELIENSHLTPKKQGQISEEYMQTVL

One assay addresses Thyrotropin receptor (Homo sapiens) (UniProt P16473). Description: qHTS assay to identify small molecule agonists of the thyroid stimulating hormone receptor (TSHR) signaling pathway (AID 1224843). Also: nearly all actives have a fitted effect of over 45% in size. To be noted: TSHR-HEK293 cells, cAMP HTRF, agonist mode, 30 min; series mostly up to 92.4 µM; activation: at the top concentration. Put shortly: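 Screening of the Tox21 10K collection used HEK293 cells engineered with TSHR at 800 cells per well. After a 30-min room-temperature compound exposure, HTRF cAMP reagents were added and fluorescence recorded 1 h later.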
On to `CCC1COC(=O)O1` (stereo unspecified), for which the “activation” value was -0.361%.

Consider `C[CH2][Ge]([Cl])([CH2]C)[CH2]C`, for which the “activation” value is 2.33%. In the case of `Cc1cccc(Nc2ccncc2S(=O)(=O)NC(=O)NC(C)C)c1`, the “activation” value is 7.24% [at 42.5 µM]. As for `Oc1ccccc1Cc1ccccc1O`, the “activation” value is -21.3%. Same read-out and setting: the same measure for `CC(=O)OCCCc1ccccc1`: 0.331%; for `CN[C@@H]1[C@@H](O)[C@@H](O[C@@H]2[C@H](O)[C@H](O[C@H]3OC(CN)=CC[C@H]3N)[C@@H](N)C[C@H]2N)OCC1(C)O` (stereo partly specified): 1.17% [at 42.5 µM]; for `CCC(C)(C)C1CCC(=O)CC1`: 1.61%. Consider `NC(=O)NNC(N)=O`, for which the “activation” value was -14.2%. As for `CCCCCCCCCCCCCCCC(=O)NCCO`, the “activation” value was 18.4% [at 42.5 µM].

For the compound `O=C(O)c1ccc(OCCN2CCCCC2)cc1`, the “activation” value is 2.16% [at 42.5 µM]. On to `O=CN1CCOCC1`, for which the “activation” value was 0.0472%. Still for that read-out and setting: the same measure for `CCCCCCCCOC(C)=O`: -12.7%; for `CCCCC(C)C(=O)O` (stereo unspecified): -2.18%.

As to `CCCCCCCCCCCCCCCCI`, the activation is -19.7% [at 19 µM]. Same read-out and setting: the same measure for `COc1ccc(NS(=O)(=O)c2ccc(N)cc2)nn1`: 2.26% [at 42.5 µM]. In the case of `O=c1[nH]c(=O)c2ccccc2o1`, the “activation” value was 8.76% [at 42.5 µM]. Consider `O=C(COCCOCCOCC(=O)Nc1c(I)cc(I)c(C(=O)O)c1I)Nc1c(I)cc(I)c(C(=O)O)c1I`, for which the “activation” value was 9.69% [at 42.5 µM]. Consider `CCCCCCCCCCC`, for which the “activation” value is 4.38%. Turning to `C=CCOc1c(Br)cc(C(C)(C)c2cc(Br)c(OCC=C)c(Br)c2)cc1Br`, the “activation” value was 0.762% [at 42.5 µM]. In the case of `O=C(O)/C=C/c1ccccc1`, the “activation” value is -6.42%.

With `C[C@H](CCC(=O)NCC(=O)O)[C@H]1CC[C@H]2[C@@H]3[C@H](O)C[C@@H]4C[C@H](O)CC[C@]4(C)[C@H]3C[C@H](O)[C@]12C`, the “activation” value is 0.384%.

As to `CN(C)CCOCCN(C)CCO`, the “activation” value is 3.63%. Consider `COc1cc(C=O)ccc1OC(=O)C(C)C`, for which the “activation” value is 3.1%. Take `O=C(Oc1ccccc1C(=O)O)c1ccccc1O`: the “activation” value is -1.3% [at 42.5 µM]. With `CCCCCCCCCCCCCCCCCCN(C)C`, the “activation” value was -4.05% [at 42.5 µM].

In the case of `O=C(O)CCNC(=O)c1ccccc1`, the “activation” value is -6.18% [at 42.5 µM]. Regarding `CC(=O)Nc1ncc([N+](=O)[O-])s1`, the “activation” value is 5.34% [at 42.5 µM]. `COc1cccc2sc(N)nc12`: the “activation” value is 6.33%.

Tested on in a further assay: not listed separately
Description: qHTS assay to identify small molecule agonists of the hypoxia (HIF-1) signaling pathway - cell viability counter screen (AID 1224844). Also: nearly all actives have a fitted effect of over 50% in size. To be noted: HRE-bla ME-180 viability, CellTiter-Glo luminescence, 17 h; series mostly up to 76.8 µM; activity change, negative = cytotoxicity: at the top concentration. Put shortly: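 HRE-bla ME-180 cells, 2,000/well in 0.5% dialyzed FBS medium, treated 17 h at 37C with compounds. Viability read in the same wells as the bla reporter, by CellTiter-Glo luminescence after 30 min at room temperature.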
(In general: In qHTS, concentration-response curves come from the screen itself.)
In the case of `CC(=O)Nc1ccc(C)cc1`, the “activity change, negative = cytotoxicity” value was -1.67%. Same read-out and setting: the figure for `C[CH2][Ge]([Cl])([CH2]C)[CH2]C` is 1.34%. Regarding `Cc1cccc(Nc2ccncc2S(=O)(=O)NC(=O)NC(C)C)c1`, the “activity change, negative = cytotoxicity” value is 0.639% [at 35.3 µM].

As to `Oc1ccccc1Cc1ccccc1O`, the “activity change, negative = cytotoxicity” value is -6.01%. `CCCCCN(CCCOC)C(=O)C(CCC(=O)O)NC(=O)c1ccc(Cl)c(Cl)c1` (stereo unspecified): the “activity change, negative = cytotoxicity” value was -2.54% [at 35.3 µM]. Take `NS(=O)(=O)c1ccccc1OC(F)(F)F`: the “activity change, negative = cytotoxicity” value was -0.953%. For the compound `CC(=O)OCCCc1ccccc1`, the “activity change, negative = cytotoxicity” value is 14.8%. Take `CN[C@@H]1[C@@H](O)[C@@H](O[C@@H]2[C@H](O)[C@H](O[C@H]3OC(CN)=CC[C@H]3N)[C@@H](N)C[C@H]2N)OCC1(C)O` (stereo partly specified): the “activity change, negative = cytotoxicity” value is -0.152% [at 35.3 µM]. For `CCC(C)(C)C1CCC(=O)CC1`, the “activity change, negative = cytotoxicity” value was -0.261%.

With `Cc1ccccc1C`, the “activity change, negative = cytotoxicity” value was 4.23%. Consider `NC(=O)NNC(N)=O`, for which the “activity change, negative = cytotoxicity” value is 4.14%.

In the case of `CCCCCCCCCCCCCCCC(=O)NCCO`, the “activity change, negative = cytotoxicity” value was -11.7% [at 35.3 µM].

`C=CCOc1c(Br)cc(Br)cc1Br`: the “activity change, negative = cytotoxicity” value is -1.25%. Regarding `O=CN1CCOCC1`, the “activity change, negative = cytotoxicity” value was 16.9%.

As for `CCCCCCCCOC(C)=O`, the “activity change, negative = cytotoxicity” value was 7.09%. For the compound `CC(C)COC(=O)COc1ccc(Cl)cc1Cl`, the “activity change, negative = cytotoxicity” value is 6.49%. For `CCCCC(C)C(=O)O` (stereo unspecified), the “activity change, negative = cytotoxicity” value was 7.1%. On the same count and under the same terms, the same measure for `COc1ccc(NS(=O)(=O)c2ccc(N)cc2)nn1`: -0.686% [at 35.3 µM]; for `CNCc1ccccc1`: 0.48% [at 35.3 µM]. Take `O=C(COCCOCCOCC(=O)Nc1c(I)cc(I)c(C(=O)O)c1I)Nc1c(I)cc(I)c(C(=O)O)c1I`: the “activity change, negative = cytotoxicity” value is 5.26% [at 35.3 µM]. For the compound `CCCCCCCCCCC`, the “activity change, negative = cytotoxicity” value is -27.4%. Turning to `CCCOC(=O)CCCCC(=O)OCCC`, the “activity change, negative = cytotoxicity” value was 4.38%. Take `CN(C)CCOCCN(C)CCO`: the “activity change, negative = cytotoxicity” value is 4.53%. On to `CC(C)SCc1ccco1`, for which the “activity change, negative = cytotoxicity” value is -0.157% [at 35.3 µM]. In the case of `CCNC(=O)NCCCOc1cccc(CN2CCCCC2)c1`, the “activity change, negative = cytotoxicity” value is 6.81% [at 35.3 µM]. Same read-out and setting: the figure for `O=C(Oc1ccccc1C(=O)O)c1ccccc1O` is -0.818% [at 35.3 µM]; for `CC(=O)Nc1ncc([N+](=O)[O-])s1` it is 4.24% [at 35.3 µM].

Regarding `COc1cccc2sc(N)nc12`, the “activity change, negative = cytotoxicity” value is 0.286%.
